# Screens deposited in PubChem by several laboratories.
# The list is not random: actives were taken first. Their share in the collection is about 12%.
# CHOP inh: inhibitors of CHOP promoter induction, primary screen, cell-based, unfolded protein response, luciferase reporter | CHO-K1 CHOP-promoter luciferase, tunicamycin-induced, 15-18 h | inhibition, % at 10 µM | 220,000 tested, 3.8% active;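 active = compounds that reduced the stress-induced luciferase reporter signal by more than about 70% of percent inhibition, limit read from the data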;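 note: 0% = tunicamycin plus vehicle and 100% = wells without tunicamycin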
# Arbovirus inh: antivirals against arbovirus infection, primary screen, cell-based, full library, 10K replicate subset. arbovirus infection cell-based antiviral screen. inhibition, % at 10 µM. 200,000 tested, 0.37% active; in the data active = inhibition above about 30%
# WT yeast gro inh: growth inhibition of WT strain, primary screen, mitochondrial fusion inhibitor project, WT and mutant strains, chemical genetic | mitochondrial fusion phenotypic screen | inhibition, % at 10 µM | 190,000 tested, 2.1% active; in the data active = inhibition above about 58%; tested in S. cerevisiae
# L major viab: Leishmania major promastigote growth inhibition, primary screen; Leishmania major promastigotes, resazurin fluorescence viability; AID 1063, 2008; 200,000 tested, 9% active; inhibition, % at 10 µM; in the data active = inhibition above about 50%;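 note: promastigotes grown with compound for 44 hours at 28 °C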
# * marks the source's active call; other numbers are inactive results; . = not tested or not shown.
SMILES,CHOP inh,Arbovirus inh,WT yeast gro inh,L major viab
CCOC(=O)N1CCC(N2C(=O)c3ccccc3C2Nc2cc(OC)c(OC)c(OC)c2)CC1 (configuration not stated),22,0,8,1
O=C(O)c1cccc(NS(=O)(=O)c2ccc(C3CCCCC3)cc2)c1,-3,7,19,1
Cc1ccc2[nH]c(C)c(CCNC(=O)c3c(N)no[n+]3[O-])c2c1,13,-6,18,-4
COc1ccc(OCC(O)CNCc2ccco2)cc1 (configuration not stated),14,8,72*,-5
CCOC(=O)c1ccc(N2CCCCC2)c(NS(=O)(=O)c2ccc(C)cc2)c1,20,.,.,.
O=C(CC(C(=O)O)c1ccc(Cl)cc1)c1ccccc1 (configuration not stated),2,13,-18,-8
Cc1ccc2c(c1)c(C)cc[n+]2Cc1ccccc1,-12,7,15,24
COc1ccc(-c2[nH]ncc2-c2csc(C)n2)c(O)c1,6,3,9,-6
Cc1ccc(NC(=O)CNC(c2ccccc2)c2ccccc2)c(F)c1,69,7,51,71*
O=C(O)c1ccccc1C(=O)NNc1ccc(Cl)cc1,12,-30,72*,30
COCCn1c(=NC(C)=O)sc2cc([N+](=O)[O-])ccc21,1,4,-16,-2
COc1ccc(N2CCN(CCCNC(=O)C3CCC(CNc4nc(=S)[nH]c5ccccc45)CC3)CC2)cc1 (configuration not stated),39,-16,-7,86*
Cc1ccc(OCc2nc(-c3ccccc3)no2)cc1,19,.,.,.
O=C(Cn1ccc(C(F)(F)F)n1)N=Nc1c(O)[nH]c2ccc(Br)cc12,-14,-9,20,3
O=C(/C=C/c1ccccc1)NNc1ccc(Cl)cc1,5,-26,44,99*
CCOC(=O)c1c(C2CC2)csc1NC(=O)COC(=O)c1ccc[n+]([O-])c1,5,-10,10,-1
Cc1cc(N2CCOCC2)n2ncc(-c3ccc(Cl)cc3)c2n1,12,.,.,.
CCCCNC(=S)N1CCN(c2ccccc2Cl)CC1,32,8,66*,-5
O=C(Nc1ccc(Cl)cc1)N1CCSc2ccccc21,-6,0,42,90*
CCOc1ccc(NC(=O)CC2C(=O)N(C)C(=S)N2CCCc2ccccc2)cc1 (configuration not stated),27,-22,14,78*
CCC(C(=O)OCC(=O)Nc1cc(Cl)cc(Cl)c1)c1ccccc1 (configuration not stated),92*,14,79*,-7
COc1ccc(C(=O)NC(=S)NCc2cccnc2)cc1OC,26,-1,-12,1
CC(C)NCCCCOc1cccc(Br)c1,7,1,-2,99*
COCCN1C(=O)/C(=C/c2ccc(N3CCCC3)cc2C)SC1=S,6,-3,34,24
CCN(CC)c1ccc(/C=N/N2CCN(Cc3ccccc3)CC2)c(O)c1,-15,17,57,92*
SMILES,CHOP inh,Arbovirus inh,WT yeast gro inh,L major viab
CCOCCCNCc1ccc(OC)cc1,-6,-3,-10,32
COc1ccc(-c2cc3cc(OC)c(OC)cc3c(C)n2)cc1C,36,.,.,.
CC1CCCN(c2ccc([N+](=O)[O-])cc2C(=O)c2ccccc2)C1 (configuration not stated),34,-19,40,11
CN(C(=O)COC(=O)CNC(=O)c1ccc(Cl)cc1Cl)c1ccccc1,18,-3,-3,-5
Cc1ccc(C)c(N2CCN(C(=O)c3ccc4nc(-c5ccco5)c(-c5ccco5)nc4c3)CC2)c1,12,-3,-14,82*
CCCNC(=O)NC(=O)COC(=O)c1cccc(NS(=O)(=O)c2ccc(F)c(F)c2)c1,21,16,11,55*
O=C1C(Cl)=C(NC2CCCCC2)C(=O)N1Cc1ccccc1,67,2,70*,-7
CC(=NCCc1c(C)[nH]c2ccc(OC(F)(F)F)cc12)C1=C(O)CC(c2ccccc2)CC1=O (configuration not stated),72*,-1,0,2
Cc1ccc(OCCOCCOc2cccc3cccnc23)c(Br)c1,-12,-7,48,-1
COC(=O)c1nc(N)sc1C,6,5,-2,2
Cc1onc(-c2ccccc2Cl)c1C(=O)Nc1nnc(-c2ccc(Br)cc2)s1,30,-1,68*,3
CC(C)(C)c1cc(OC(=O)c2ccncc2)ccc1O,39,0,-4,22
O=C(NCCc1ccc(Cl)cc1)C1CCN(S(=O)(=O)c2ccc(Br)s2)CC1,22,-1,25,3
FC(F)(F)c1cc(C(F)(F)F)c2ccc(N3CCN(c4ccc(Cl)cc4)CC3)nc2n1,7,-8,12,9
CCOC(=O)c1c(-c2ccc(-c3ccccc3)cc2)csc1NC(=O)C1C2CCC(O2)C1C(=O)O (configuration not stated),88*,-2,10,-6
Cc1cccn2c(=O)c(C=NCCO)c(NCc3ccco3)nc12,22,12,0,14
O=S1(=O)N=C(Nc2ccc(S(=O)(=O)N3CCCCC3)cc2)c2ccccc21,92*,-6,-7,-10
Cc1ccc(N2C(=O)CC(Sc3ccccc3C(=O)O)C2=O)cc1C (configuration not stated),9,5,-13,-7
COc1ccc(O)c(/C=N/NC(=O)c2ccc(CSc3nc(C)cc(C)n3)cc2)c1,71*,-36,-9,99*
Cc1nn(CC(O)Cn2c3c(c4ccccc42)CCN(C)C3=O)c(C)c1Br (configuration not stated),6,36*,11,32
CCOC(=O)N1CCN(S(=O)(=O)c2ccc(C)c(C)c2)CC1,31,3,81*,0
O=C(Nc1ncccc1Cl)c1ccccc1F,28,3,-24,72*
O=C(NCc1ccco1)C(=O)c1cn(CC(=O)N2CCCCC2)c2ccccc12,9,12,-2,-4
O=C(CCN1CCN(Cc2ccccc2)CC1)Nc1ccc(OCc2ccccc2)cc1,70*,-18,33,10
COc1ccc(-c2[nH]ncc2CN2CCC(OCc3ccccn3)CC2)c(F)c1,-1,.,.,.
O=C(Nc1ccc2ccccc2c1)[C@@H]1C[C@H]1[C@@H](NP(=O)(c1ccccc1)c1ccccc1)c1ccccc1,53,-19,2,34
COc1ccc(/C=C/CN2CCC(CO)(Cc3ccccc3Cl)CC2)cc1,21,-37,28,96*
Cc1ccc(NCc2nc3ccccc3n2CCOc2ccccc2)cc1,31,14,63*,38
COc1cc(OC)cc(-n2nnnc2SCC(=O)N2CCCc3ccccc32)c1,18,-6,2,8
COc1ccc(/C=N/NC(=O)c2ccn[nH]2)cc1COc1ccc(Cl)cc1Cl,44,-9,73*,7
